Inconclusive results are not listed. Activity calls are given as the source filed them. The calls were made as follows: active = hit-call score of the fitted dose curve at least 0.9, where 1 is the maximum; inconclusive = response in the unintended direction; inactive = score below 0.9.

The test system of one test is Thyroperoxidase (TPO), gene 54314. The experiment in a line: CCTE_Simmons_AUR_rTPO: CCTE's Amplex UltraRed Assay for Thyroperoxidase (TPO) Inhibition, Simmons Lab (AID 2283662).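 As to AC50: potency for loss of signal meaning inhibition of peroxidase activity.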 In outline: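 Endpoint is decreased Amplex UltraRed fluorescence after a 30-min, 37C reaction of rat thyroid microsomes with 300 uM H2O2. Eight test concentrations (5 nM–87.5 uM final) in 0.5% DMSO, three biological replicates each.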
What is called AC50 is the concentration at which the activity in the assay is half-maximal. Take `CCOP(=S)(OCC)OC(Cl)C(Cl)(Cl)Cl` (centres undefined): the AC50 was 3.97 µM (active).

Take `CCOC(=O)CC(SP(=O)(OC)OC)C(=O)OCC` (centres undefined): the AC50 was 29.2 µM (active).

With `CCOP(=O)(NC(C)C)Oc1ccc(SC)c(C)c1` (centres undefined), the compound was classed as inactive.

For the compound `C=C(C)[C@H]1Cc2c(ccc3c2O[C@@H]2COc4cc(OC)c(OC)cc4[C@@H]2C3=O)O1`, the AC50 was 26.5 µM (active).

Read-out in the next test: xenobiotic metabolism (CYP1A2), CYP1A2 (gene 1544)
Briefly: CLD_CYP1A2_6hr: CellzDirect (CLD) Gene Expression Assay for xenobiotic metabolism (CYP1A2) at 6 hours (AID 2283663).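 As to AC50: potency is for induction meaning a rise in mRNA above DMSO.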 In outline:
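mRNA levels quantified by quantitative nuclease protection assay with chemiluminescence, 6 h after dosing human primary hepatocyte cultures (two donors) across several concentrations, vehicle 0.2% DMSO. Induction fitted upward versus DMSO; phase-contrast cytotoxicity annotated.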
Consider `CCOP(=S)(OCC)OC(Cl)C(Cl)(Cl)Cl` (centres undefined), for which the result was inactive.

With `Nc1c(Cl)cc([N+](=O)[O-])cc1Cl`, the compound was called inactive.

Consider `CCOC(=O)CC(SP(=O)(OC)OC)C(=O)OCC` (centres undefined), for which the compound was classed as inactive.

In the case of `CC(C)[C@H](C(=O)O[C@H](C#N)c1cccc(Oc2ccccc2)c1)c1ccc(Cl)cc1`, the result was inactive.

With `CCOP(=O)(NC(C)C)Oc1ccc(SC)c(C)c1` (centres undefined), the AC50 is 4.22 µM (active).

For the compound `CC(C)N(C(=O)SCC(Cl)=C(Cl)Cl)C(C)C`, the result was inactive.

Consider `CC[C@H](C)[C@H]1O[C@]2(C=C[C@@H]1C)C[C@@H]1C[C@@H](C/C=C(\C)[C@@H](O[C@H]3C[C@H](OC)[C@@H](O[C@H]4C[C@H](OC)[C@@H](NC)[C@H](C)O4)[C@H](C)O3)[C@@H](C)/C=C/C=C3\CO[C@@H]4[C@H](O)C(C)=C[C@@H](C(=O)O1)[C@]34O)O2`, for which the AC50 was 10.5 µM (active).

As to `C[N+]1(C)CCCCC1`, the call was inactive.

Consider `CC(COc1ccc(Oc2ccccc2)cc1)Oc1ccccn1` (centres undefined), for which the outcome was inactive.

`CCOP(=O)(OCC)Oc1cc(C)nc(C(C)C)n1`: the result was inactive.

In the case of `CCOP(=S)(OCC)SCCSCC`, the AC50 was 3.97 µM (active).

With `CC(Oc1cccc(Cl)c1)C(=O)O` (centres undefined), the result was inactive.

Regarding `CSc1nnc(C(C)(C)C)c(=O)n1N`, the outcome was inactive.

For the compound `FC(F)C(F)(F)OCC(Cn1cncn1)c1ccc(Cl)cc1Cl` (centres undefined), the AC50 was 2.45 µM (active).

For the compound `CCC(CC)Nc1c([N+](=O)[O-])cc(C)c(C)c1[N+](=O)[O-]`, the compound was called inactive.

On to `CCNc1nc(Cl)nc(NC(C)(C)C#N)n1`, for which the call was inactive.

Take `CCCCOC(=O)[C@@H](C)Oc1ccc(Oc2ccc(C#N)cc2F)cc1`: the outcome was inactive.

Take `CN1COCN(Cc2cnc(Cl)s2)C1=N[N+](=O)[O-]`: the call was inactive.

With `CCCCSP(=O)(SCCCC)SCCCC`, the AC50 was 2.96 µM (active).

Take `CNc1cnn(-c2cccc(C(F)(F)F)c2)c(=O)c1Cl`: the AC50 was 38.7 µM (active).

On to `CC(C)=CC1C(C(=O)OCN2C(=O)C3=C(CCCC3)C2=O)C1(C)C` (centres undefined), for which the outcome was inactive.

Consider `Cc1ccn2nc(S(=O)(=O)Nc3c(F)cccc3F)nc2n1`, for which the call was inactive.

As for `CC1=NNC(=O)N(/N=C/c2cccnc2)C1`, the outcome was inactive.

Regarding `COP(=O)(OC)OC(Br)C(Cl)(Cl)Br` (centres undefined), the outcome was inactive.

Read-out in a further test: xenobiotic metabolism (CYP2C9), CYP2C9 (gene 1559)
Briefly: CLD_CYP2C9_6hr: CellzDirect (CLD) Gene Expression Assay for xenobiotic metabolism (CYP2C9) at 6 hours (AID 2283664). In outline: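 Readout is qNPA chemiluminescence of CYP2C9 mRNA, taken 6 h after dosing of cultured human liver primary cells at several concentrations. Activity is the increase over 0.2% DMSO baseline. Morphology-based cytotoxicity flagged yes/no.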
Consider `CCOP(=S)(OCC)OC(Cl)C(Cl)(Cl)Cl` (centres undefined), for which the compound was called inactive.

Consider `Nc1c(Cl)cc([N+](=O)[O-])cc1Cl`, for which the compound was called inactive.

`O=[N+]([O-])c1cc(C(F)(F)F)c(Cl)c([N+](=O)[O-])c1Nc1ncc(C(F)(F)F)cc1Cl`: the call was inactive.

For the compound `C=C(C)[C@H]1Cc2c(ccc3c2O[C@@H]2COc4cc(OC)c(OC)cc4[C@@H]2C3=O)O1`, the outcome was inactive.

In the case of `CC(C)N(C(=O)SCC(Cl)=C(Cl)Cl)C(C)C`, the call was inactive.

Turning to `CC[C@H](C)[C@H]1O[C@]2(C=C[C@@H]1C)C[C@@H]1C[C@@H](C/C=C(\C)[C@@H](O[C@H]3C[C@H](OC)[C@@H](O[C@H]4C[C@H](OC)[C@@H](NC)[C@H](C)O4)[C@H](C)O3)[C@@H](C)/C=C/C=C3\CO[C@@H]4[C@H](O)C(C)=C[C@@H](C(=O)O1)[C@]34O)O2`, the compound was classed as inactive.

Take `CCOP(=O)(OCC)Oc1cc(C)nc(C(C)C)n1`: the call was inactive.

With `CSc1nnc(C(C)(C)C)c(=O)n1N`, the call was inactive.

As for `O=C(O)c1cc(Oc2ccc(C(F)(F)F)cc2Cl)ccc1[N+](=O)[O-]`, the compound was called inactive.

Regarding `CCC(CC)Nc1c([N+](=O)[O-])cc(C)c(C)c1[N+](=O)[O-]`, the outcome was inactive.

As to `CCNc1nc(Cl)nc(NC(C)(C)C#N)n1`, the compound was classed as inactive.

For the compound `COc1cc(OC)nc(Sc2cccc(Cl)c2C(=O)O)n1`, the compound was called inactive.

With `CN1COCN(Cc2cnc(Cl)s2)C1=N[N+](=O)[O-]`, the outcome was inactive.

Take `CCCCSP(=O)(SCCCC)SCCCC`: the result was inactive.

Regarding `CCc1cccc(CC)c1N(COC)C(=O)CCl`, the compound was called inactive.

`CC(C)=CC1C(C(=O)OCN2C(=O)C3=C(CCCC3)C2=O)C1(C)C` (centres undefined): the result was inactive.

On to `CC(=NC#N)N(C)Cc1ccc(Cl)nc1`, for which the call was inactive.

With `Cc1ccn2nc(S(=O)(=O)Nc3c(F)cccc3F)nc2n1`, the compound was classed as inactive.

For the compound `CCCCOC(=O)c1ccccc1C(=O)O`, the compound was classed as inactive.

For the compound `CNC(=O)ON=C(SC)C(=O)N(C)C`, the outcome was inactive.

System in another test: not listed separately
Briefly: CCTE_Simmons_CellTiterGLO_HEK293T: Viability Assessment in CCTE's Assays for Thyroperoxidase (TPO) Inhibition, Simmons Lab (AID 2283665).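 As to AC50: cells exposed to compound for 24 h before readout; actives reduce ATP signal below DMSO vehicle meaning cytotoxicity.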 In outline:
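ATP depletion measured in HEK293T cells after 24 h dosing (8 concentrations, 5 nM–87.5 uM final; DMSO 0.5%) using CellTiter-Glo luminescence; curves fit for loss of signal against DMSO baseline.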
Turning to `CCOP(=S)(OCC)OC(Cl)C(Cl)(Cl)Cl` (centres undefined), the concentration at half-maximal activity (AC50) is 64.7 µM (active).

Regarding `CCOC(=O)CC(SP(=O)(OC)OC)C(=O)OCC` (centres undefined), the call was inactive.

As to `C=C(C)[C@H]1Cc2c(ccc3c2O[C@@H]2COc4cc(OC)c(OC)cc4[C@@H]2C3=O)O1`, the outcome was inactive.

System in the next test: not listed separately
The experiment in a line: Tanguay_ZF_120hpf_TR_legacy: (Legacy) Oregon State University Tanguay Lab 120 Hour Post-fertilization zebrafish Assay for Touch Response (AID 2283667). In outline:
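Binary touch-response call at 120 hpf, analysed as gain of signal versus DMSO baseline. Wild-type 5D larvae, static exposure at 28C, 0.64% DMSO final; 5uM trimethyltin chloride as positive control.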
Turning to `COP(=O)(OC)C(O)C(Cl)(Cl)Cl` (centres undefined), the outcome was inactive.

With `Nc1c(Cl)cc([N+](=O)[O-])cc1Cl`, the AC50 was 38.8 µM (active).

In the case of `CCOC(=O)CC(SP(=O)(OC)OC)C(=O)OCC` (centres undefined), the outcome was inactive.

Consider `O=[N+]([O-])c1cc(C(F)(F)F)c(Cl)c([N+](=O)[O-])c1Nc1ncc(C(F)(F)F)cc1Cl`, for which the result was inactive.

In the case of `CC(C)[C@H](C(=O)O[C@H](C#N)c1cccc(Oc2ccccc2)c1)c1ccc(Cl)cc1`, the AC50 was 5.43 µM (active).

Take `CCOP(=O)(NC(C)C)Oc1ccc(SC)c(C)c1` (centres undefined): the compound was classed as inactive.

Regarding `C=C(C)[C@H]1Cc2c(ccc3c2O[C@@H]2COc4cc(OC)c(OC)cc4[C@@H]2C3=O)O1`, the call was inactive.

As to `CC(C)N(C(=O)SCC(Cl)=C(Cl)Cl)C(C)C`, the outcome was inactive.

For the compound `CC[C@H](C)[C@H]1O[C@]2(C=C[C@@H]1C)C[C@@H]1C[C@@H](C/C=C(\C)[C@@H](O[C@H]3C[C@H](OC)[C@@H](O[C@H]4C[C@H](OC)[C@@H](NC)[C@H](C)O4)[C@H](C)O3)[C@@H](C)/C=C/C=C3\CO[C@@H]4[C@H](O)C(C)=C[C@@H](C(=O)O1)[C@]34O)O2`, the AC50 was 0.0479 µM (active).

Turning to `COc1ccc(C(=CC(=O)N2CCOCC2)c2ccc(Cl)cc2)cc1OC`, the AC50 was 42.4 µM (active).

`C[N+]1(C)CCCCC1`: the result was inactive.

With `CC(COc1ccc(Oc2ccccc2)cc1)Oc1ccccn1` (centres undefined), the call was inactive.

Regarding `CCOP(=O)(OCC)Oc1cc(C)nc(C(C)C)n1`, the compound was classed as inactive.

As to `C#CC(C)(C)NC(=O)c1cc(Cl)cc(Cl)c1`, the call was inactive.

As to `CCOP(=S)(OCC)SCCSCC`, the outcome was inactive.

For `CC(Oc1cccc(Cl)c1)C(=O)O` (centres undefined), the compound was called inactive.

Consider `O=C(O)c1cc(Oc2ccc(C(F)(F)F)cc2Cl)ccc1[N+](=O)[O-]`, for which the outcome was inactive.

`FC(F)C(F)(F)OCC(Cn1cncn1)c1ccc(Cl)cc1Cl` (centres undefined): the AC50 was 34.8 µM (active).

With `CCC(CC)Nc1c([N+](=O)[O-])cc(C)c(C)c1[N+](=O)[O-]`, the outcome was inactive.

`CCNc1nc(Cl)nc(NC(C)(C)C#N)n1`: the compound was called inactive.

Regarding `COc1cc(OC)nc(Sc2cccc(Cl)c2C(=O)O)n1`, the compound was classed as inactive.

As for `CCCCOC(=O)[C@@H](C)Oc1ccc(Oc2ccc(C#N)cc2F)cc1`, the compound was classed as inactive.

Regarding `CCCCSP(=O)(SCCCC)SCCCC`, the compound was called inactive.

With `CNc1cnn(-c2cccc(C(F)(F)F)c2)c(=O)c1Cl`, the call was inactive.

On to `CCc1cccc(CC)c1N(COC)C(=O)CCl`, for which the outcome was inactive.

Consider `CC(C)=CC1C(C(=O)OCN2C(=O)C3=C(CCCC3)C2=O)C1(C)C` (centres undefined), for which the outcome was inactive.

For `CCCOc1nn(C(=O)NS(=O)(=O)c2ccccc2C(=O)OC)c(=O)n1C`, the call was inactive.

Take `CC(=NC#N)N(C)Cc1ccc(Cl)nc1`: the compound was called inactive.

Take `Cc1ccn2nc(S(=O)(=O)Nc3c(F)cccc3F)nc2n1`: the compound was called inactive.

On to `CCCCOC(=O)c1ccccc1C(=O)O`, for which the outcome was inactive.

In the case of `CC1=NNC(=O)N(/N=C/c2cccnc2)C1`, the compound was called inactive.

In the case of `COP(=O)(OC)OC(Br)C(Cl)(Cl)Br` (centres undefined), the compound was called inactive.

As for `CNC(=O)ON=C(SC)C(=O)N(C)C`, the compound was classed as inactive.

Values taken from PubChem BioAssay (EPA / NIEHS).
